According to PubChem BioAssay AID1159580 (chemical genetic matrix, 2015):
“And” between values parts separate entries of the source, which are not always exact repeats. Equal entries are not always repeated. Screen size: about 5,500 compounds; about 2,000 (36%) were called active. Roughly 18% stayed inconclusive and do not appear here. Rule as the data show it: active = normalized growth mostly below about 0.91 (no sharp cut-off); inconclusive = no clear call, values can overlap the other calls; inactive = mostly above about 0.92. This is one part of the list.

Assay: chemical genetic growth profiling, strain panel (AID 1159580);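 also: tested at 20 µM; growth read once vehicle control cultures reached saturation at 30 °C; 1 = growth at the plate median or of vehicle wells; lower values mean less growth of the strain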
Details: S. cerevisiae deletion strains, growth OD

Measured: normalized growth

CC(C)=CCc1c2c(c3occ(-c4ccc(O)cc4)c(=O)c3c1O)C=CC(C)(C)O2
0.886 (active) and 0.97 (inactive): locus YHR030C, strain SLT2, stronger effect = lower value
inactive: locus YAL021C, strain ccr4, stronger effect = lower value 0.962 | locus YAL026C, strain drs2, stronger effect = lower value 0.911 | locus YBR021W, strain FUR4, stronger effect = lower value 0.913 | locus YBR171W, strain sec66, stronger effect = lower value 1.01 | locus YBR229C, strain ROT2, stronger effect = lower value 0.929 | locus YCL029C, strain bik1, stronger effect = lower value 0.926 | locus YCL061C, strain MRC1, stronger effect = lower value 0.947 | locus YCL069W, strain vba3, stronger effect = lower value 0.987 | locus YCR088W, strain abp1, stronger effect = lower value 1.01 | locus YDL005C, strain med2, stronger effect = lower value 0.995 | locus YDL040C, strain nat1, stronger effect = lower value 0.991 | locus YDL101C, strain DUN1, stronger effect = lower value 0.903 | locus YDL185W, strain tfp1, stronger effect = lower value 0.995 | locus YDR001C, strain nth1, stronger effect = lower value 1.01 | locus YDR101C, strain arx1, stronger effect = lower value 0.953 | locus YDR137W, strain rgp1, stronger effect = lower value 1.01 | locus YDR159W, strain sac3, stronger effect = lower value 1.07 | locus YDR195W, strain ref2 1.14 | locus YDR334W, strain swr1, stronger effect = lower value 0.92 | locus YDR335W, strain msn5, stronger effect = lower value 0.981 | locus YDR392W, strain spt3, stronger effect = lower value 0.78 | locus YDR502C, strain sam2, stronger effect = lower value 0.938 | locus YEL003W, strain gim4, stronger effect = lower value 0.94 | locus YEL037C, strain rad23, stronger effect = lower value 0.958 | locus YEL061C, strain CIN8 (second series), stronger effect = lower value 1.01 | locus YER016W, strain bim1, stronger effect = lower value 0.963 | locus YER110C, stronger effect = lower value 0.989 | locus YER111C, strain swi4, stronger effect = lower value 0.969 | locus YER155C, strain BEM2 (second series), stronger effect = lower value 0.956 | locus YER155C, strain BEM2, stronger effect = lower value 0.98 | locus YGL078C, strain dbp3, stronger effect = lower value 1 | locus YGL167C, strain pmr1, stronger effect = lower value 0.976 | locus YGL227W, strain vid30, stronger effect = lower value 1.01 | locus YGL240W, strain doc1, stronger effect = lower value 1.02 | locus YGR135W, strain pre9, stronger effect = lower value 0.955 | locus YGR252W, strain gcn5, stronger effect = lower value 1.03 | locus YHR079C, strain IRE1 (second series), stronger effect = lower value 1 | locus YHR079C, strain IRE1, stronger effect = lower value 0.992 | locus YHR094C, strain hxt1, stronger effect = lower value 1.01 | locus YIL125W, strain kgd1, stronger effect = lower value 0.982 | locus YIR030C, strain dcg1, stronger effect = lower value 0.995 | locus YJL092W, strain hpr5, stronger effect = lower value 0.977 | locus YJL115W, strain asf1, stronger effect = lower value 1.01 | locus YJL129C, strain trk1, stronger effect = lower value 1.02 | locus YJL134W, strain LCB3, stronger effect = lower value 0.944 | locus YJL154C, strain vps35, stronger effect = lower value 1.01 | locus YJL168C, strain set2, stronger effect = lower value 0.996 | locus YJR066W, strain TOR1, stronger effect = lower value 0.906 | locus YKL009W, strain mrt4, stronger effect = lower value 0.961 | locus YKL068W, stronger effect = lower value 1.01 | locus YKL085W, strain MDH1 (second series), stronger effect = lower value 1.02 | locus YKL085W, strain MDH1, stronger effect = lower value 1.02 | locus YKR001C, strain vps1, stronger effect = lower value 0.927 | locus YKR026C, strain gcn3, stronger effect = lower value 1 | locus YKR091W, strain srl3, stronger effect = lower value 0.98 | locus YLL001W, strain dnm1, stronger effect = lower value 0.937 | locus YLL041C, strain sdh2, stronger effect = lower value 0.982 | locus YLR039C, strain RIC1, stronger effect = lower value 0.863 | locus YLR102C, strain apc9, stronger effect = lower value 1.05 | locus YLR113W, strain HOG1, stronger effect = lower value 0.965 | locus YLR258W, strain gsy2, stronger effect = lower value 0.926 | locus YLR262C, strain YPT6 (second series), stronger effect = lower value 0.881 | locus YLR370C, strain arc18, stronger effect = lower value 0.978 | locus YLR384C, strain iki3, stronger effect = lower value 1 | locus YML032C, strain rad52, stronger effect = lower value 0.987 | locus YML120C, strain ndi1, stronger effect = lower value 0.99 | locus YML124C, strain tub3, stronger effect = lower value 0.994 | locus YMR078C, strain ctf18, stronger effect = lower value 1.03 | locus YMR125W, strain sto1, stronger effect = lower value 1.07 | locus YMR129W, stronger effect = lower value 0.968 | locus YMR205C, strain PFK2, stronger effect = lower value 0.902 | locus YMR223W, strain ubp8, stronger effect = lower value 0.936 | locus YMR231W, strain pep5, stronger effect = lower value 0.948 | locus YMR307W, strain GAS1, stronger effect = lower value 0.724 | locus YNL067W, strain RPL9B, stronger effect = lower value 0.93 | locus YNL071W, strain lat1, stronger effect = lower value 0.943 | locus YNL183C, strain NPR1, stronger effect = lower value 0.908 | locus YNL248C, strain rpa49, stronger effect = lower value 0.951 | locus YNL250W, strain rad50, stronger effect = lower value 0.999 | locus YNL271C, strain bni1, stronger effect = lower value 1.01 | locus YNL298W, strain CLA4, stronger effect = lower value 0.991 | locus YNL307C, strain MCK1, stronger effect = lower value 0.957 | locus YNL322C, strain KRE1 (second series), stronger effect = lower value 1.05 | locus YNR049C, strain mso1, stronger effect = lower value 0.999 | locus YNR052C, strain pop2, stronger effect = lower value 1 | locus YOL012C, strain htz1 0.443 | locus YOL147C, strain pex11, stronger effect = lower value 1 | locus YOR001W, strain rrp6, stronger effect = lower value 0.988 | locus YOR080W, strain dia2, stronger effect = lower value 0.934 | locus YOR136W, strain idh2, stronger effect = lower value 0.996 | locus YOR144C, strain elg1, stronger effect = lower value 1 | locus YOR231W, strain MKK1, stronger effect = lower value 0.991 | locus YOR270C, strain vph1, stronger effect = lower value 0.849 | locus YOR290C, strain snf2, stronger effect = lower value 1 | locus YOR316C, strain cot1, stronger effect = lower value 0.988 | locus YPL078C, strain atp4, stronger effect = lower value 0.985 | locus YPL240C, strain hsp82, stronger effect = lower value 0.957 | locus YPL241C, strain CIN2, stronger effect = lower value 0.936 | locus YPL256C, strain CLN2, stronger effect = lower value 1 | locus YPR119W, strain clb2, stronger effect = lower value 1.02 | locus YPR141C, strain kar3, stronger effect = lower value 1.01 | locus YPR163C, strain tif3, stronger effect = lower value 0.979
active: locus YAL013W, strain DEP1, stronger effect = lower value 0.718 | locus YAL030W, strain snc1, stronger effect = lower value 0.876 | locus YBL061C, strain skt5, stronger effect = lower value 0.739 | locus YBR009C, strain hhf1, stronger effect = lower value 0.882 | locus YBR023C, strain chs3, stronger effect = lower value 0.747 | locus YBR231C, strain swc5, stronger effect = lower value 0.751 | locus YBR279W, strain paf1, stronger effect = lower value 0.796 | locus YCL011C, strain gbp2, stronger effect = lower value 0.881 | locus YCL016C, strain dcc1, stronger effect = lower value 0.869 | locus YDL035C, strain GPR1, stronger effect = lower value 0.72 | locus YDL074C, strain BRE1, stronger effect = lower value 0.727 | locus YDL134C, strain PPH21, stronger effect = lower value 0.736 | locus YDL192W, strain arf1, stronger effect = lower value 0.859 | locus YDR069C, strain doa4, stronger effect = lower value 0.711 | locus YDR162C, strain NBP2, stronger effect = lower value 0.664 | locus YDR297W, strain sur2, stronger effect = lower value 0.828 | locus YDR318W, strain mcm21, stronger effect = lower value 0.911 | locus YDR388W, stronger effect = lower value 0.917 | locus YEL061C, strain CIN8, stronger effect = lower value 0.869 | locus YER015W, strain faa2, stronger effect = lower value 0.653 | locus YER167W, strain BCK2, stronger effect = lower value 0.896 | locus YFR010W, strain ubp6, stronger effect = lower value 0.895 | locus YGL086W, strain mad1, stronger effect = lower value 0.861 | locus YGL173C, strain kem1, stronger effect = lower value 0.666 | locus YGL248W, strain PDE1, stronger effect = lower value 0.705 | locus YGL253W, strain hxk2, stronger effect = lower value 0.87 | locus YHR013C, strain ard1, stronger effect = lower value 0.755 | locus YHR027C, strain rpn1, stronger effect = lower value 0.614 | locus YHR129C, strain ARP1, stronger effect = lower value 0.769 | locus YHR142W, strain chs7, stronger effect = lower value 0.838 | locus YHR200W, strain rpn10, stronger effect = lower value 0.893 | locus YIL066C, strain RNR3, stronger effect = lower value 0.663 | locus YIL073C, strain SPO22, stronger effect = lower value 0.537 | locus YJL095W, strain BCK1 (second series), stronger effect = lower value 0.834 | locus YJL164C, strain tpk1, stronger effect = lower value 0.77 | locus YJL166W, strain qcr8, stronger effect = lower value 0.811 | locus YJL187C, strain SWE1 (second series), stronger effect = lower value 0.77 | locus YJL187C, strain SWE1, stronger effect = lower value 0.803 | locus YJR043C, strain POL32, stronger effect = lower value 0.717 | locus YJR075W, strain HOC1, stronger effect = lower value 0.852 | locus YKL160W, strain elf1, stronger effect = lower value 0.868 | locus YKL190W, strain CNB1, stronger effect = lower value 0.772 | locus YLL026W, stronger effect = lower value 0.915 | locus YLR027C, strain aat2, stronger effect = lower value 0.907 | locus YLR058C, strain SHM2, stronger effect = lower value 0.802 | locus YLR221C, strain rsa3, stronger effect = lower value 0.858 | locus YLR268W, strain sec22, stronger effect = lower value 0.841 | locus YLR320W, strain mms22, stronger effect = lower value 0.863 | locus YLR342W, strain FKS1, stronger effect = lower value 0.775 | locus YLR357W, strain rsc2, stronger effect = lower value 0.814 | locus YLR371W, strain rom2, stronger effect = lower value 0.806 | locus YLR418C, strain cdc73, stronger effect = lower value 0.827 | locus YML016C, strain PPZ1, stronger effect = lower value 0.677 | locus YMR058W, strain fet3, stronger effect = lower value 0.429 | locus YNL128W, strain TEP1, stronger effect = lower value 0.643 | locus YNL153C, strain GIM3, stronger effect = lower value 0.835 | locus YNL209W, strain ssb2, stronger effect = lower value 0.51 | locus YNL233W, strain BNI4, stronger effect = lower value 0.787 | locus YOL006C, strain TOP1, stronger effect = lower value 0.389 | locus YOR061W, strain CKA2, stronger effect = lower value 0.733 | locus YOR069W, strain VPS5, stronger effect = lower value 0.87 | locus YOR070C, strain gyp1, stronger effect = lower value 0.812 | locus YOR083W, strain WHI5, stronger effect = lower value 0.866 | locus YOR106W, strain vam3, stronger effect = lower value 0.634 | locus YOR184W, strain ser1, stronger effect = lower value 0.869 | locus YOR265W, strain rbl2, stronger effect = lower value 0.888 | locus YPL051W, strain arl3, stronger effect = lower value 0.658 | locus YPL106C, strain sse1, stronger effect = lower value 0.793 | locus YPR167C, strain met16, stronger effect = lower value 0.913 | strain wtn01, stronger effect = lower value 0.811
0.719 (active) and 0.977 (inactive): locus YJL095W, strain BCK1, stronger effect = lower value
